Assay outcomes (PubChem)
Mdm2-MdmX inh: human Mdm2/MdmX binding inhibition | actives 3% (n = 330,000) | AID 485346 | SaOS-2 split-luciferase Mdm2/MdmX complementation, luminescence | inhibition, % at 8 µM | O15151+Q00987;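 active = inhibition of at least 50% at 8 µM in the primary screen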
CSC inhib: cancer stem cell inhibition | cancer stem cell-like cells viability, luminescence | inhibition, % at 7.5 µM | actives 1.1% (n = 300,000) | AID 2717; in the data active = inhibition above about 75%; tested in HMLE shEcad cells
PP5 primary: blocks human protein phosphatase 5 activity. purified PP5c, OMFP substrate fluorescence. inhibition, % at 6.7 µM. actives 0.18% (n = 320,000);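 active = inhibition above the campaign's mean inhibition across all tested compounds plus 3 SD, cut at about 9.5% in these data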
Target sequence (P53041 whole entry, looked up): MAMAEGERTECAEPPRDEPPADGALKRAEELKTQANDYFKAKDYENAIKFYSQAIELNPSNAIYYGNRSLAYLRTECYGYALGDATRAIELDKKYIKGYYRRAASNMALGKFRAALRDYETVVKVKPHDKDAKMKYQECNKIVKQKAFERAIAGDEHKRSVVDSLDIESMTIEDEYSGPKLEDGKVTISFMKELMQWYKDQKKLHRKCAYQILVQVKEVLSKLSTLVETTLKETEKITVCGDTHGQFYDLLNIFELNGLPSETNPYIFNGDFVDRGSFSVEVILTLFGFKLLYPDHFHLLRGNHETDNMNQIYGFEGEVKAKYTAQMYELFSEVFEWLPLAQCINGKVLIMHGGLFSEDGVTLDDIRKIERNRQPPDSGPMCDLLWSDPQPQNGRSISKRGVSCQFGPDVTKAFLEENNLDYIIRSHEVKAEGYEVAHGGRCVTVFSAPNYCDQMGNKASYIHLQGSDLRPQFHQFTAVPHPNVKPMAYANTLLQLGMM
Calb FLC: affects C. albicans growth with fluconazole | C. albicans CaCi-2 (fluconazole-resistant clinical isolate) + fluconazole, Alamar Blue growth, 48 h | actives 0.57% (n = 300,000) | growth inhibition, % (concentration not given with the values);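 active = growth inhibition above about 58% in most replicates, limit read from the data, passing the limit was not always enough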;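 note: all wells also contain fluconazole at 8 µg/ml as a sub-toxic cotreatment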
Beta apoptosis: beta cell apoptosis inhibition. actives 0.8% (n = 300,000). protection from apoptosis, % (test concentration not listed). INS-1E cytokine-induced death, ATP luminescence, 48 h; percent of positive-control rescue, neutral wells zero;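 active = Every replicate reaches about 75%, or at least half do and their mean reaches it too, limit read from the data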;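 note: higher means more ATP so stronger rescue from cytokine killing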
PP1 counter: PP1-alpha (human) inhibition in PP5 counter-screen. AID 2235. inhibition, % at 6.7 µM. purified PP1alpha, OMFP fluorescence. actives 0.9% (n = 320,000);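 active = inhibition above the mean inhibition of all tested compounds plus 3 SD, computed separately for each screening campaign, cut at about 15% in these data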
Hits are given with their value. Compounds with a hit are over-represented: about 4.9% of the library has one in this group of screens.

What do the screens show for `O=C(NCC1CCCO1)c1cccc(Br)c1` (configuration not stated)?
Mdm2-MdmX inh: inactive; PP5 primary: inactive; Calb FLC: inactive; Beta apoptosis: inactive; PP1 counter: inactive

Results for CCOC(=O)N1CCN(C(=O)CCC(=O)c2ccc(OCC)cc2)CC1 ?
Mdm2-MdmX inh: inactive; CSC inhib: inactive; PP5 primary: inactive; Calb FLC: inactive; PP1 counter: inactive

Results for O=c1c(Cl)c2oc3ccccc3nc-2c2ccccc12 ?
Mdm2-MdmX inh: inactive; CSC inhib: inactive; PP5 primary: inactive; Calb FLC: inactive; Beta apoptosis: 86; PP1 counter: inactive

What do the screens show for `Cc1noc(C)c1COc1ccc(C(=O)NCCc2ccc(F)cc2)cc1`?
Mdm2-MdmX inh: inactive; PP5 primary: inactive; Beta apoptosis: inactive; PP1 counter: inactive

How did Cc1ccc2[nH]c3c(c2c1)CCN1C(=O)OC(C)(C)C31C (configuration not stated) do in these assays?
Mdm2-MdmX inh: inactive; CSC inhib: inactive; PP5 primary: inactive; Calb FLC: inactive; Beta apoptosis: inactive; PP1 counter: inactive

What do the screens show for `O=C(CNC(=O)c1ccc(Br)o1)NCC1COc2ccccc2O1` (configuration not stated)?
Mdm2-MdmX inh: inactive; CSC inhib: inactive; Beta apoptosis: inactive

Results for N=c1c(C(=O)NCc2ccccc2)cc2c(=O)n3ccccc3nc2n1CCCN1CCOCC1 ?
Mdm2-MdmX inh: inactive; PP5 primary: inactive; Beta apoptosis: inactive; PP1 counter: inactive

What do the screens show for `COc1ccc(CCNc2ncnc3sccc23)cc1OC`?
Mdm2-MdmX inh: inactive; CSC inhib: inactive; PP5 primary: inactive; Calb FLC: inactive; Beta apoptosis: 111; PP1 counter: inactive

Results for Cc1sc(NC(=O)c2sc3nc4c(C)cccc4cc3c2N)c(C#N)c1C ?
Mdm2-MdmX inh: inactive; PP5 primary: inactive; Calb FLC: inactive; Beta apoptosis: inactive; PP1 counter: 16.8

How did C=CCn1c(=N)n(CC(O)COc2ccccc2OC)c2ccccc21 (configuration not stated) do in these assays?
Mdm2-MdmX inh: inactive; CSC inhib: inactive; PP5 primary: inactive; Calb FLC: inactive; Beta apoptosis: inactive; PP1 counter: inactive

How did O=C(c1cc(-c2cccc(Cl)c2)nc2ccccc12)N1CCN(c2ccccn2)CC1 do in these assays?
Mdm2-MdmX inh: inactive; CSC inhib: inactive; PP5 primary: inactive; Calb FLC: inactive; Beta apoptosis: 96; PP1 counter: inactive

Results for CCN1/C(=C\c2ccc3cc(C)ccc3[n+]2CC)Sc2cc(C)c(C)cc21 ?
Calb FLC: 104

Results for Cc1cccc(/C=C2/S/C(=N/N=C3\CC4CCC3(C)C4(C)C)NC2=O)c1 (configuration not stated) ?
Mdm2-MdmX inh: inactive; CSC inhib: inactive; PP5 primary: inactive; Calb FLC: inactive; Beta apoptosis: inactive; PP1 counter: inactive

How did CC(=O)[C@@]1(O)C(C)CC2C3C=C(C)C4=Cc5c(cnn5-c5ccccc5)C[C@]4(C)C3C(O)C[C@@]21C (some centres not stated) do in these assays?
CSC inhib: 100; PP5 primary: inactive; Beta apoptosis: inactive; PP1 counter: inactive

Results for O=C(/C=C/c1ccc(F)cc1)NC(=S)NNC(=O)c1cnccn1 ?
Mdm2-MdmX inh: inactive; CSC inhib: inactive; PP5 primary: inactive; Calb FLC: inactive; Beta apoptosis: 70; PP1 counter: inactive

Results for COc1cc([N+](=O)[O-])ccc1NC(=O)Nn1cnnc1 ?
Mdm2-MdmX inh: inactive; CSC inhib: inactive; PP5 primary: inactive; Calb FLC: inactive; Beta apoptosis: inactive; PP1 counter: inactive

Results for CC(C)N(CCC(=O)c1ccc2ccccc2c1)Cc1ccccc1 ?
Mdm2-MdmX inh: inactive; CSC inhib: 75; PP5 primary: inactive; Beta apoptosis: inactive; PP1 counter: inactive
